Assay results reported in PubChem BioAssay (Tox21).
Several values for one entry are separate records, joined by “and”; a condition that tells them apart may be missing. Identical values can stand only once. Activity calls are given as the source filed them. Unless noted, calls follow the shape of the dose curve; as a rule, active = well fitted curve in the direction sought with a large enough effect in the repeat runs; inconclusive = weak or mixed curves; inactive = no such curve, though single readings can be large; an effect the other way counts as inactive or inconclusive.

Assays:
[1] = qHTS assay to identify small molecule antagonists of the thyroid receptor (TR) signaling pathway - cell viability counter screen (AID 743064); also: nearly all actives have a fitted effect of over 50% in size; also: potency is read from the fitted curve at half-maximal effect
Outline: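 GH3.TRE-Luc rat pituitary cells dosed after 4 hr plating, co-stimulated with T3 at 1 nM final, incubated 23.5 h at 37 C. Viability measured in the same wells by CellTiter-Fluor fluorescence after 30 min further at 37 C.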

[2] = molecular target: Estrogen receptor (Homo sapiens) (UniProt P03372); assay: qHTS assay to identify small molecule antagonists of the estrogen receptor alpha (ER-alpha) signaling pathway (AID 743069; active = well fitted curve in the direction sought with a large enough effect in the signal ratio in the repeat runs, not every such curve was filed as active; inconclusive = weak or mixed curves, or effect the other way; inactive = no such curve, though single readings can be large or run the other way; the % refers to the signal ratio)
Outline: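 Fluorescence intensity from a beta-lactamase FRET substrate served as the read-out. Cells: HEK293 with stably integrated ER-alpha-UAS-bla reporter. Agonist 17beta-estradiol was co-added with compounds; incubation 18 hr at 37C, substrate 2 hr at room temperature.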

[3] = qHTS assay to identify small molecule antagonists of the estrogen receptor alpha (ER-alpha) signaling pathway - cell viability counter screen (AID 743074; calls by dose curve; also: nearly all actives have a fitted effect of over 45% in size; also: potency is read from the fitted curve at half-maximal effect)
[4] = molecular target: Estrogen receptor (Homo sapiens) (UniProt P03372); assay: qHTS assay to identify small molecule agonists of the estrogen receptor alpha (ER-alpha) signaling pathway (AID 743075; calls by dose curve; also: potency is read from the fitted curve at half-maximal effect)
[5] = qHTS assay to identify small molecule antagonists of the estrogen receptor alpha (ER-alpha) signaling pathway using the BG1 cell line (AID 743080; calls by dose curve;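 also: BG1 cells stimulated with 17beta-estradiol alongside compound; nearly all actives have a fitted effect of over 25% in size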; also: potency is read from the fitted curve at half-maximal effect)
Outline: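 Readout is ONE-Glo luminescence, taken 30 min at room temperature after reagent addition, preceded by a CellTiter-Fluor viability read; BG1-Luc-4E2 cells had received compound and 17beta-estradiol for 21.5 h at 37 C.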

[6] = qHTS assay to identify small molecule antagonists of the estrogen receptor alpha (ER-alpha) signaling pathway using the BG1 cell line - cell viability counter screen (AID 743081);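 also: compound given together with 17beta-estradiol as the ER stimulus; nearly all actives have a fitted effect of over 45% in size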
Aromatase (Homo sapiens) = Aromatase (Homo sapiens) (UniProt P11511); assay: qHTS assay to identify aromatase inhibitors (AID 743083); also: nearly all actives have a fitted effect of over 55% in size; also: potency is read from the fitted curve at half-maximal effect
[7] = molecular target: Estrogen receptor (Homo sapiens) (UniProt P03372); assay: qHTS assay to identify small molecule agonists of the estrogen receptor alpha (ER-alpha) signaling pathway using the BG1 cell line (AID 743079); settings: BG1Luc4E2 cells, ERE-luciferase agonist, 22 h; activation: at 70.3 µM (top of the series); also: nearly all actives have a fitted effect of over 20% in size; also: potency is read from the fitted curve at half-maximal effect
[8] = tested on: thyroid hormone receptor (rat, GH3 cells); assay: qHTS assay to identify small molecule agonists of the thyroid receptor (TR) signaling pathway (AID 743066; calls by dose curve)
[9] = qHTS assay to identify small molecule antagonists of the thyroid receptor (TR) signaling pathway (AID 743065); also: nearly all actives have a fitted effect of over 55% in size; also: potency is read from the fitted curve at half-maximal effect
Outline: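 Antagonism measured as loss of luciferase signal in GH3 cells stably carrying a TRE-luciferase reporter, co-treated with compound and T3 (1 nM final) for 23.5 h at 37 C. Viability was read in the same well by CellTiter-Fluor.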

Measured: Potency

Aromatase (Homo sapiens), sequence (P11511 whole entry, looked up): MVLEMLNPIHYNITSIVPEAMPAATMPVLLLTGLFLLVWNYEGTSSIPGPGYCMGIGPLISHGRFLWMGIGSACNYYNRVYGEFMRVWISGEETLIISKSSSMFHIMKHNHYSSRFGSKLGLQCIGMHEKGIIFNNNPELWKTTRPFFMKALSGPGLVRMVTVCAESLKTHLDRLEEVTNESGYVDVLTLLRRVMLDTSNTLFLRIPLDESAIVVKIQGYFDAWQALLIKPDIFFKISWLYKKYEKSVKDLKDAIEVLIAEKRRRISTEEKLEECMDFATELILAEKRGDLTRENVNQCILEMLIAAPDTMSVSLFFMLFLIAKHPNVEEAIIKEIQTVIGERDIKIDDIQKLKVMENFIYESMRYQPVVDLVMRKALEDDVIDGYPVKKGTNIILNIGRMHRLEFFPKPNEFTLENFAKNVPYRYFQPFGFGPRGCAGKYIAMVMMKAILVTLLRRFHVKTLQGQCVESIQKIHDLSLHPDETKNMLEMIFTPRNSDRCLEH
Estrogen receptor (Homo sapiens), sequence (P03372 whole entry, looked up): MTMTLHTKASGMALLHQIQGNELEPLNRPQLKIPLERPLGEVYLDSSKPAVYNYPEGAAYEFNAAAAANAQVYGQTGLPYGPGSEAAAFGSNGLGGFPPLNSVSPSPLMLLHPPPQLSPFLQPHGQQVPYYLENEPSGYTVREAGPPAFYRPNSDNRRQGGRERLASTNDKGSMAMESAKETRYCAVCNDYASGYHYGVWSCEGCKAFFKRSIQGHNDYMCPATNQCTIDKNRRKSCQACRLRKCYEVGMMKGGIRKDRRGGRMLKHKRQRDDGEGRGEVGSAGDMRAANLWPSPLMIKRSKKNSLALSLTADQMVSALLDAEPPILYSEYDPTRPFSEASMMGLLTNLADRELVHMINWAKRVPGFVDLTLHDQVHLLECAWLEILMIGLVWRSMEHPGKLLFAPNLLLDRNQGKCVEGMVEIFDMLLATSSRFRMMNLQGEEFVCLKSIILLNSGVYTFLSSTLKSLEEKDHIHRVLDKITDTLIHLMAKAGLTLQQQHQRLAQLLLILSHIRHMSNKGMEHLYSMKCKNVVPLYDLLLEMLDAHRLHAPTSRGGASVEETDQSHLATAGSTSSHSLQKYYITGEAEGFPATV

CCCCCCCC/C=C\CCCCCCCCCCCC(=O)O
inactive: [1] | [2] | [3] | [4] | [5] | [6] | Aromatase (Homo sapiens)

CCCC(C(=O)OCCN(CC)CC)(c1ccccc1)c1ccccc1
active: [1] 23.7 µM
inactive: [2] | [3] | [4] | [7]

CC1CC(OC(=O)C(O)c2ccccc2)CC(C)(C)N1C (centres undefined)
inactive: [1] | [8] | [3] | [6] | Aromatase (Homo sapiens)

O=[N+]([O-])c1ccc(Nc2ccc(Nc3ccccc3)c(S(=O)(=O)O)c2)c([N+](=O)[O-])c1
inactive: [8] | [3] | Aromatase (Homo sapiens)
active: [1] 48.6 µM

O=C(O)C[C@H](NC(=O)OCc1ccccc1)C(=O)O
inactive: [1] | [2] | [3] | [4] | [7] | [5] | [6] | Aromatase (Homo sapiens)

O=C(CCc1ccc(O)cc1)c1c(O)cc(O)cc1O
inactive: [8] | [6]
active: [1] 55.7 µM | [4] 14.1 µM [inconclusive] | [7] 4.96 µM

CN1CCCC(n2nc(Cc3ccc(Cl)cc3)c3ccccc3c2=O)CC1 (centres undefined)
inactive: [2] | [3] | [4] | [7] | [5] | Aromatase (Homo sapiens)
active: [1] 21.1 µM

N#CCCN(CCO)CCO
inactive: [9] | [8] | [2] | [3] | [4] | [7] | [5] | [6] | Aromatase (Homo sapiens)

O=C(/C=C/c1ccc(O)c(O)c1)O[C@@H]1C[C@@](OC(=O)/C=C/c2ccc(O)c(O)c2)(C(=O)O)C[C@@H](O)[C@@H]1O
inactive: [9] | [8] | [2] | [3] | [4] | [7] | [5] | [6] | Aromatase (Homo sapiens)

C/C=C\C/C=C/CCCCCCCCOC(C)=O
active: [9] 68.6 µM
inactive: [8] | [2] | [3] | [4] | [7] | [5] | [6] | Aromatase (Homo sapiens)

CCC(OCCCOC)OC(C)=O (centres undefined)
inactive: [1] | [8] | [3] | [6] | Aromatase (Homo sapiens)

CCCCCCCC/C=C\CCCCCCCCO
inactive: [1] | [8] | [6] | Aromatase (Homo sapiens)

FC(F)(F)c1ccccc1Cl
inactive: [9] | [8] | [2] | [3] | [4] | [7] | [5] | [6] | Aromatase (Homo sapiens)

Cc1ccc(Cl)c(Nc2ccccc2C(=O)O)c1Cl
inactive: [1] | [8] | [4] | [7] | [5] | [6] | Aromatase (Homo sapiens)

Oc1ccc(Cl)c2cccnc12
inactive: [3] | [4] | [7] | [5] | [6]
active: [1] 7.5 µM | Aromatase (Homo sapiens) 3.35 µM

C[C@@H](O)[C@H]1C(=O)N2C(C(=O)O)=C([C@H]3CCCO3)S[C@H]12
inactive: [9] | [8] | [2] | [3] | [4] | [7] | [5] | [6] | Aromatase (Homo sapiens)

COc1ccccc1Oc1c(NS(=O)(=O)c2ccc(C(C)(C)C)cc2)nc(-c2ncccn2)nc1OCCO
inactive: [1] | [2] | [4] | [7] | [6] | Aromatase (Homo sapiens)

CC(=O)OCC[N+](C)(C)C
inactive: [1] | [8] | [3] | [6] | Aromatase (Homo sapiens)

O=C1CCCCCCCCCCOCCCCO1
inactive: [1] | [8] | [3] | [6]

CCCCCCCCOc1ccc(C(=O)O)cc1
inactive: [1] | [8] | [3] | [6]

O=C(O)c1ccc(OCCCOc2ccc(C(=O)O)cc2)cc1
inactive: [1] | [3] | [6] | Aromatase (Homo sapiens)

Nc1nnc(-c2ccc([N+](=O)[O-])o2)o1
inactive: [2] | [3] | [4]
active: [1] 61.1 µM | Aromatase (Homo sapiens) 48.6 µM

Cc1ccccc1S
inactive: [9] | [8] | [2] | [3] | [4] | [7] | [5] | [6] | Aromatase (Homo sapiens)

CCCCCCCCCCCCCCN(CCO)CCO
active: [1] 19.3 µM | [3] 54.9 µM | Aromatase (Homo sapiens) 27.3 µM
inactive: [8] | [6]

Cc1cccc(O)c1N
inactive: [1] | [8] | [3] | [6] | Aromatase (Homo sapiens)

O=Cc1c2ccccc2c(Cl)c2ccccc12
active: [4] 13.5 µM [inconclusive]
inactive: [9] | [8] | [2] | [3] | [7] | [5] | [6] | Aromatase (Homo sapiens)

CCC(C)COC(C)=O (centres undefined)
inactive: [9] | [8] | [2] | [3] | [4] | [7] | [5] | [6] | Aromatase (Homo sapiens)

CCC(=O)OC
inactive: [1] | [2] | [3] | [4] | [7] | [6] | Aromatase (Homo sapiens)

CC(C)(c1ccccc1)c1ccccc1
inactive: [1] | [8] | [3] | [6] | Aromatase (Homo sapiens)

CC1=Nc2ccc3ccccc3c2C1(C)C
inactive: [9] | [8] | [3] | [4] | [5] | [6] | Aromatase (Homo sapiens)

CC(=O)c1ccc([N+](=O)[O-])cc1
inactive: [9] | [8] | [3] | [6] | Aromatase (Homo sapiens)

CCOC(=O)[C@H](CCc1ccccc1)N[C@@H](C)C(=O)N(CC(=O)O)C1Cc2ccccc2C1
inactive: [9] | [8] | [2] | [4] | [7] | [6] | Aromatase (Homo sapiens)

O=C(O)c1cccc(-c2noc(-c3ccccc3F)n2)c1
inactive: [8] | [6] | Aromatase (Homo sapiens)
active: [9] 10.6 µM

Nc1nc2ccc([N+](=O)[O-])cc2s1
inactive: [8] | Aromatase (Homo sapiens)
active: [9] 48.6 µM

O=C(OCC(O)CO)c1ccccc1Nc1ccnc2cc(Cl)ccc12 (centres undefined)
inactive: [9] | [8] | [3] | [4] | [7] | [5] | [6] | Aromatase (Homo sapiens)

Cc1ccccc1N=C(N)Nc1ccccc1C
inactive: [9] | [8] | [2] | [3] | [4] | [7] | [5] | Aromatase (Homo sapiens)

CC[C@]1(O)C[C@H]2CN(CCc3c([nH]c4ccccc34)[C@@](C(=O)OC)(c3cc4c(cc3OC)N(C=O)[C@H]3[C@@](O)(C(=O)OC)[C@H](OC(C)=O)[C@]5(CC)C=CCN6CC[C@]43[C@@H]65)C2)C1
active: [9] 0.0944 µM | [5] 0.0531 µM
inactive: [8] | [6] | Aromatase (Homo sapiens)

CCCCCCCCCCC(=O)O
inactive: [9] | [8] | [3] | [4] | [7] | [6] | Aromatase (Homo sapiens)

CC=C(Cl)Cl
inactive: [9] | [8] | [2] | [3] | [7] | [5] | [6] | Aromatase (Homo sapiens)

Clc1cc(Cl)nc(Cl)n1
inactive: [9] | [8] | [3] | [6] | Aromatase (Homo sapiens)

CN(C)CCC=C1c2ccccc2C=Cc2ccccc21
inactive: [3] | [4] | [7] | [5] | [6] | Aromatase (Homo sapiens)
active: [9] 26.6 µM

CN1CC(=O)N2[C@H](c3ccc4c(c3)OCO4)c3[nH]c4ccccc4c3C[C@@H]2C1=O
inactive: [9] | [8] | [2] | [4] | [7] | [6] | Aromatase (Homo sapiens)

CC(C)=CC(=O)C=C(C)C
inactive: [9] | [8] | [2] | [3] | [4] | [7] | [6] | Aromatase (Homo sapiens)

CC(C)(C)C(=O)C(=O)O
inactive: [9] | [8] | [2] | [3] | [4] | [7] | [6] | Aromatase (Homo sapiens)

Oc1cccc(O)c1O
active: [4] 21.3 µM [inconclusive] and 54.5 µM [inconclusive] | [7] 5.96 µM
inactive: [9] | [8] | [3] | [6] | Aromatase (Homo sapiens)

CCCCCC[C@@H](O)C/C=C\CCCCCCCC(=O)OCC(O)CO (some centres undefined)
inactive: [9] | [8] | [3] | [4] | [7] | [6] | Aromatase (Homo sapiens)

CC(=O)OCCN(CCOC(C)=O)c1ccc(N=Nc2ccc([N+](=O)[O-])cc2C#N)cc1
active: [9] 61.1 µM
inactive: [8] | [3]

CCOC(=O)c1ccc(I)cc1
inactive: [9] | [8] | [2] | [3] | [4] | [7] | [6] | Aromatase (Homo sapiens)

CC(C)=CCC1C(=O)N(c2ccccc2)N(c2ccccc2)C1=O
active: [9] 21.1 µM
inactive: [8] | [3] | [4] | [6] | Aromatase (Homo sapiens)
